Measured values from PubChem BioAssay (Tox21).
Inconclusive results are not listed. Values without a mark were called inactive. Calls of active or inactive are those of the source. Calls come from the whole dose curve; as a rule, active = well fitted inhibition curve with a large enough effect in the signal ratio in the repeat runs (not every such curve was filed as active); inconclusive = weak or mixed curves, or effect the other way; inactive = no such curve, though single readings can be large or run the other way; the % refers to the signal ratio.

These compounds were tested against Peroxisome proliferator-activated receptor delta (Homo sapiens) (UniProt Q03181) (assay: qHTS assay to identify small molecule antagonists of the peroxisome proliferator-activated receptor delta (PPARd) signaling pathway (AID 743215;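 note: cells stimulated with agonist L165041 at 300 nM final during compound exposure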)). Details: HEK293H PPARd-UAS-bla, beta-lactamase FRET ratio, antagonist, 17 h; series mostly up to 62 µM; ratio activity, negative = inhibition: at the top concentration.
Text: U.S. Tox21 Program National Center for Advancing Translational Sciences [NCATS] NIH Chemical Genomics Center [NCGC] U.S. Environmental Protection Agency [EPA] National Institutes of Environmental Health Sciences [NIEHS] National Toxicology Program [NTP] U.S. Food and Drug Administration [FDA] Tox21 Assay Overview: The peroxisome proliferator-activated receptors (PPARs) are lipid-activated transcription factors of the nuclear receptor superfamily with three distinct subtypes namely PPAR alpha, PPAR delta (PPARd) and PPAR gamma. All these subtypes heterodimerizes with Retinoid X receptor (RXR) and have different physiological functions. […] To identify the compounds that inhibit PPAR-delta signaling, GeneBLAzer PPAR delta UAS-bla HEK293H cell line (Invitrogen, Carlsbad, CA, USA) containing a beta-lactamase reporter gene under the control of an Upstream Activator Sequence (UAS) was used to screen the Tox21 compound library.
Tox21 Assay Protocol Summary: PPARd-bla cells were dispensed at 3000 cells/5uL/well in 1536-well black wall/clear bottom plates using a Multidrop Combi (Thermo Fisher Scientific, Waltham, MA) dispenser. After the assay plates were incubated at 37 C and 5% CO2 for 5 h, 23 nL of compounds dissolved in DMSO, positive controls or DMSO only was transferred to the assay plate by a Pintool station (Kalypsys, San Diego, CA), followed by addition of 1ul L165041 (300 nM, final concentration in the wells). The assay plates were incubated at 37 C for 17 h, and then 1 uL of LiveBLAzerTM B/G FRET substrate was added using a Bioraptr Flying Reagent Dispenser (FRD) workstation (Beckman Coulter, Indianapolis, IN, USA). The assay plates were incubated at room temperature for 2 h and fluorescence intensity was measured by an Envision plate reader (PerkinElmer, Shelton, CT).
% is set by controls: 0 for no effect and ±100 for the full control effect; potency is the fitted concentration of half-maximal effect.

Sequence of Peroxisome proliferator-activated receptor delta (Homo sapiens) (Q03181 whole entry, looked up): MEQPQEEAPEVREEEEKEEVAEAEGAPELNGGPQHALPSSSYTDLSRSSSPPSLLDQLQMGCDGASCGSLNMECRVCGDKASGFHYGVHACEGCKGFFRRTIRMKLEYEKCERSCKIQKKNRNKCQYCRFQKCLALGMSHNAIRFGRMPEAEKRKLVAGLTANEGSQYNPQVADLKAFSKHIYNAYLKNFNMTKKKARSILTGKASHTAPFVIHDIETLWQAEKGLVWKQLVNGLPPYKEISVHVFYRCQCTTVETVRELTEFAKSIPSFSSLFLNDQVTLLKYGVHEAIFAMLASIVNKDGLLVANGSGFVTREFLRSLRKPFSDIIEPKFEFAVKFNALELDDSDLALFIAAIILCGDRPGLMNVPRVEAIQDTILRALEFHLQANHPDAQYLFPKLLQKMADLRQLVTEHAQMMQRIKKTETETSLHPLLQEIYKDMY

Compared with `CC/C(=N\OC/C=C/Cl)C1=C(O)CC(C2CCOCC2)CC1=O` (stereo not given), `CC1Sc2c(C(=O)O)c(=O)c3cc(F)c(N4CCNCC4)cc3n21` (stereo not given) is lower in “ratio activity, negative = inhibition” value: 17.2% for the first, -0.953% for the second.

First: Clc1cccc2ccccc12
Second: Cc1ccc2ccccc2c1
The “ratio activity, negative = inhibition” value of the first is higher: 10.9% for the first, 6.71% for the second.

Compared with `Clc1cc(C(Cl)(Cl)Cl)cnc1Cl`, `CCOP(=O)(OCC)O/C(=C/Cl)c1ccc(Cl)cc1Cl` is lower in “ratio activity, negative = inhibition” value: 14.5% for the first, 1.06% for the second.

Compared with `CCCN(CCC)c1c([N+](=O)[O-])cc(S(C)(=O)=O)cc1[N+](=O)[O-]`, `Nc1ccc([N+](=O)[O-])cc1[N+](=O)[O-]` is higher in “ratio activity, negative = inhibition” value: -13.2% for the first, -12% for the second.

Going from `CNC(C)Cc1ccccc1OC` (stereo not given) to `Cc1ccccc1CCl`, the “ratio activity, negative = inhibition” value rises from -1.95% to 17.4%.

First: C=CC(C)=O
Second: CC(=O)NC1CCSC1=O (stereo not given)
The “ratio activity, negative = inhibition” value of the first is lower: -0.383% for the first, 10.7% for the second.

Compared with `CNP(=O)(OC)Oc1ccc(C(C)(C)C)cc1Cl` (stereo not given), `O=C(O)COc1ccc(Cl)cc1` is lower in “ratio activity, negative = inhibition” value: 1.35% for the first, 0.0193% for the second.

Compared with `CC(C)N(CCC(C(N)=O)(c1ccccc1)c1ccccn1)C(C)C` (stereo not given), `O=C(O)c1ccccc1C(=O)Nc1cccc2ccccc12` is higher in “ratio activity, negative = inhibition” value: -20.6% for the first, -2.44% for the second.

Going from `CC1(C)CCC(Cc2ccc(Cl)cc2)C1(O)Cn1cncn1` (stereo not given) to `ClCc1cccc(Cl)c1`, the “ratio activity, negative = inhibition” value rises from -0.456% to 5.54%.

Going from `N#Cc1cc(I)c(O)c(I)c1` to `CC(=O)c1cc2c(cc1C)C(C)(C)C(C)CC2(C)C` (stereo not given), the “ratio activity, negative = inhibition” value rises from 4.01% to 5.15%.

Compared with `N#C/C(N)=C(/N)C#N`, `COc1nn(C(=O)NS(=O)(=O)c2ccccc2OC(F)(F)F)c(=O)n1C` is lower in “ratio activity, negative = inhibition” value: 12.5% for the first, 11.8% for the second.

Going from `O=Cc1ccc2c(c1)OCO2` to `CCCCc1c(C)nc(NCC)nc1OS(=O)(=O)N(C)C`, the “ratio activity, negative = inhibition” value falls from 9.41% to 1.95%.

In the case of `CC(Cl)C(C)Cl` (stereo not given), the “ratio activity, negative = inhibition” value is reported as 0%.

First: O=Cc1ccc(Cl)cc1Cl
Second: Oc1ccc(Cl)c(Cl)c1Cl
The “ratio activity, negative = inhibition” value of the first is higher: 1.72% [at 80.4 µM] for the first, -0.826% [at 80.4 µM] for the second.

Going from `CCBr` to `ClCCCCBr`, the “ratio activity, negative = inhibition” value falls from 4.98% [at 80.4 µM] to 0.975% [at 80.4 µM].

First: CCCCCCCCOC(=O)c1ccc(C(=O)OCCCCCCCC)c(C(=O)OCCCCCCCC)c1
Second: O=[N+]([O-])c1ccc(F)c([N+](=O)[O-])c1
The “ratio activity, negative = inhibition” value of the first is higher: 7.16% [at 80.4 µM] for the first, -4.3% [at 80.4 µM] for the second.

Compared with `CC(C)(Cl)[N+](=O)[O-]`, `O=[N+]([O-])c1ccccc1CCl` is higher in “ratio activity, negative = inhibition” value: -0.139% [at 80.4 µM] for the first, 0.0319% [at 80.4 µM] for the second.

Compared with `ClP(Cl)(Cl)(Cl)Cl`, `ClC=C(Cl)Cl` is higher in “ratio activity, negative = inhibition” value: -6.93% [at 80.4 µM] for the first, -0.456% [at 80.4 µM] for the second.

First: C=CCCl
Second: CCOS(C)(=O)=O
The “ratio activity, negative = inhibition” value of the first is higher: 10.9% [at 80.4 µM] for the first, 10.3% [at 80.4 µM] for the second.

Going from `Cn1cc[n+](C)c1` (tested in a mixture with another compound) to `O=NN1CCNCC1`, the “ratio activity, negative = inhibition” value falls from -3.59% [at 80.4 µM] to -6.89% [at 80.4 µM].

In the case of `CC(c1ccc(O)cc1)(c1ccc(O)cc1)c1ccc(O)cc1`, the Potency is reported as 4.9 µM (active).
